# Measurements as given in PubChem BioAssay (NCATS).
# Where “and” joins values, the source holds several entries; their conditions need not be identical. Equal entries are not always repeated. Inconclusive results are not listed. A call without a number means that no potency is given here. A number with no mark means an inactive call. Calls of active or inactive are those of the source. The call rests on the fitted dose curve; in most records, active means well fitted curve in the direction sought with a large enough effect; inconclusive means small, poorly fitted or top-dose-only effect, or another doubt; inactive means no such curve, though single readings can be large; an effect the other way counts as inactive or inconclusive.
# Tests used:
# [1] = system: PA-1; experiment: Primary qHTS to identify gynecologic anti-cancer compounds using libraries of approved drugs and bioactive compounds (AID 1345084); conditions: Gynecologic cancer cell panel viability, ATPlite luminescence, 48 h; series mostly up to 57.5 µM; further: nearly all actives have a fitted effect of over 55% in size
# In short: (§1)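 Luminescence from the ATPlite ATP-monitoring reagent indicates viable cell number; lower signal means cytotoxicity. Cells received compound 16 h after seeding and were exposed for 48 h across five concentrations.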
# [2] = system: SKOV3; experiment: as above; conditions: Gynecologic cancer cell panel viability, ATPlite luminescence, 48 h; series mostly up to 57.5 µM
# In short: as §1
# [3] = system: Tov-21-G; experiment: as above; conditions: Gynecologic cancer cell panel viability, ATPlite luminescence, 48 h; series mostly up to 57.5 µM
# In short: as §1
# [4] = system: Tov112D; experiment: as above; conditions: Gynecologic cancer cell panel viability, ATPlite luminescence, 48 h; series mostly up to 57.5 µM
# In short: as §1
# [5] = Drug repurposing screens with cells derived from glioblastoma tumor samples (AID 1345199); conditions: GBM patient neurospheres viability, ATP luminescence, 48 h; for Potency: tumour line A; on all read-outs here: nearly all actives have a fitted effect of over 40% in size
# In short: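 Primary testing used CD133+ neurospheres from four GBM patients, seven concentrations, 48 h exposure and ATP-based viability; confirmation added three slower-growing patient lines.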
# [6] = at 45.9 µM (top of the series), tumour line B
# [7] = at 45.9 µM (top of the series), tumour line D
# [8] = at 21.2 µM (top of the series), tumour line B
# [9] = at 21.2 µM (top of the series), tumour line D
# Potency means the concentration at half of the fitted maximal effect.
compound,measurement,setting,value
C[C@]12C=CC(=O)C=C1CC[C@@H]1[C@@H]2CC[C@@]2(C)[C@H]1CC[C@]2(C)O,Potency,[1],inactive
same,Potency,[2],inactive
same,Potency,[3],inactive
same,Potency,[4],inactive
same,"activity, negative = cell killing",[5]; [6],-4.86%
same,"activity, negative = cell killing",[5]; [7],-22.4%
O=C1NCN(c2ccccc2)C12CCN(CCCOc1ccc(F)cc1)CC2,Potency,[1],inactive
same,Potency,[2],inactive
same,Potency,[3],inactive
same,Potency,[4],inactive
O=C(CBr)Nc1ccc(Cl)cc1C(=O)c1ccccc1F,Potency,[1],inactive
same,Potency,[2],inactive
same,Potency,[3],inactive
same,Potency,[4],inactive
CC(C)(C)OC(=O)c1ncn2c1[C@@H]1CCCN1C(=O)c1c(Br)cccc1-2,Potency,[1],inactive
same,Potency,[2],inactive
same,Potency,[3],inactive
same,Potency,[4],inactive
same,"activity, negative = cell killing",[5]; [6],-9.06%
same,"activity, negative = cell killing",[5]; [7],-11.3%
C#C[C@]1(O)C=C[C@H]2[C@@H]3CCC4=CC(=O)CC[C@@H]4[C@H]3CC[C@@]21CC,Potency,[1],inactive
same,Potency,[2],inactive
same,Potency,[3],inactive
same,Potency,[4],inactive
same,"activity, negative = cell killing",[5]; [6],-6.47%
same,"activity, negative = cell killing",[5]; [7],-10.7%
Sc1ccccc1Cl,Potency,[1],inactive
same,Potency,[2],inactive
same,Potency,[3],inactive
same,Potency,[4],inactive
CCN1CCCC1CNC(=O)C(O)(c1ccccc1)c1ccccc1 (stereo unspecified),Potency,[1],inactive
same,Potency,[2],inactive
same,Potency,[3],inactive
same,Potency,[4],inactive
ClCc1cccc(Cl)c1,Potency,[1],inactive
same,Potency,[2],inactive
same,Potency,[3],inactive
same,Potency,[4],inactive
NC(=O)OCCCc1ccccc1,Potency,[1],inactive
same,Potency,[2],inactive
same,Potency,[3],inactive
same,Potency,[4],inactive
same,"activity, negative = cell killing",[5]; [6],0.315%
same,"activity, negative = cell killing",[5]; [7],-23.1%
C[C@]12CC[C@H]3[C@@H](CCC4=CC(=O)CC[C@@]43C)[C@@H]1CC[C@@H]2C(=O)O,Potency,[1],inactive
same,Potency,[2],inactive
same,Potency,[3],inactive
same,Potency,[4],inactive
CCc1ccc(C2CCNCC2)cc1,Potency,[1],inactive
same,Potency,[2],inactive
same,Potency,[3],inactive
same,Potency,[4],inactive
C[C@@H]1CN(C2CCC(C#N)(c3ccc(F)cc3)CC2)CC[C@]1(C(=O)O)c1ccccc1 (stereo partly specified),Potency,[1],inactive
same,Potency,[2],inactive
same,Potency,[3],inactive
same,Potency,[4],inactive
same,"activity, negative = cell killing",[5]; [8],-8.19%
same,"activity, negative = cell killing",[5]; [9],-4.39%
CN1CCC(N(Cc2ccccc2)c2ccccc2)CC1,Potency,[1],inactive
same,Potency,[2],inactive
same,Potency,[3],inactive
same,Potency,[4],inactive
O=c1[nH]c2cc(Cl)ccc2n1C1CCNCC1,Potency,[1],inactive
same,Potency,[2],inactive
same,Potency,[3],inactive
same,Potency,[4],inactive
CCOC(=O)C(c1c(O)c2ccccc2oc1=O)c1c(O)c2ccccc2oc1=O,Potency,[1],inactive
same,Potency,[2],inactive
same,Potency,[3],inactive
same,Potency,[4],inactive
CCOC(C(=O)OCCN(C)C)(c1ccccc1)c1ccccc1,Potency,[1],inactive
same,Potency,[2],inactive
same,Potency,[3],inactive
same,Potency,[4],inactive
CC(Cc1ccccc1)NCCCCl (stereo unspecified),Potency,[1],inactive
same,Potency,[2],inactive
same,Potency,[3],inactive
same,Potency,[4],inactive
CC(C)=CCN1CC[C@@]2(C)c3cc(O)ccc3C[C@@H]1[C@@H]2C,Potency,[1],inactive
same,Potency,[2],inactive
same,Potency,[3],inactive
same,Potency,[4],inactive
same,"activity, negative = cell killing","[5]; at 91.6 µM (top of the series), tumour line B",-12.8%
same,Potency,[5],25.1 µM (active)
COP(=S)(OC)Oc1ccc(S(N)(=O)=O)cc1,Potency,[1],inactive
same,Potency,[2],inactive
same,Potency,[3],inactive
same,Potency,[4],inactive
same,"activity, negative = cell killing",[5]; [6],-9.2%
same,"activity, negative = cell killing",[5]; [7],-4.94%
Cc1c(Cl)c(=O)oc2cc(OP(=O)(OCCCl)OCCCl)ccc12,Potency,[1],inactive
same,Potency,[2],inactive
same,Potency,[3],inactive
same,Potency,[4],inactive
same,"activity, negative = cell killing",[5]; [6],-10.4%
same,"activity, negative = cell killing",[5]; [7],-23.1%
CC(CC(C(N)=O)(c1ccccc1)c1ccccc1)N(C)C (stereo unspecified),Potency,[1],inactive
same,Potency,[2],inactive
same,Potency,[3],inactive
same,Potency,[4],inactive
O=C(CCCCl)c1ccc(F)cc1,Potency,[1],inactive
same,Potency,[2],inactive
same,Potency,[3],inactive
same,Potency,[4],inactive
CCOC(=O)c1cncn1C(C)c1ccccc1 (stereo unspecified),Potency,[1],inactive
same,Potency,[2],inactive
same,Potency,[3],inactive
same,Potency,[4],inactive
same,"activity, negative = cell killing",[5]; [8],0.856%
same,"activity, negative = cell killing",[5]; [9],-20.7%
CC1COC2(c3ccccc3Cl)c3cc(Cl)ccc3NC(=O)CN12 (stereo unspecified),Potency,[1],inactive
same,Potency,[2],inactive
same,Potency,[3],inactive
same,Potency,[4],inactive
CCS(=O)(=O)C(C)(C)S(=O)(=O)CC,Potency,[1],inactive
same,Potency,[2],inactive
same,Potency,[3],inactive
same,Potency,[4],inactive
same,"activity, negative = cell killing",[5]; [6],-4.87%
same,"activity, negative = cell killing",[5]; [7],5.45%
ClCCCN1CCN(c2cccc(Cl)c2)CC1,Potency,[1],inactive
same,Potency,[2],inactive
same,Potency,[3],inactive
same,Potency,[4],inactive
c1ccc2nc(N3CCNCC3)ccc2c1,Potency,[1],inactive
same,Potency,[2],inactive
same,Potency,[3],inactive
same,Potency,[4],inactive
C[C@]12CC[C@H]3[C@@H](CCC4=CC(=O)CC[C@@H]43)[C@@H]1CC[C@@H]2O,Potency,[1],10 µM (active)
same,Potency,[2],inactive
same,Potency,[3],inactive
same,Potency,[4],inactive
same,"activity, negative = cell killing",[5]; [6],2.47% and -10.2%
CCO[C@H]1O[C@@H]2OC3(C)CC[C@H]4[C@H](C)CC[C@@H]([C@H]1C)[C@@]24OO3,Potency,[1],inactive
same,Potency,[2],inactive
same,Potency,[3],inactive
same,Potency,[4],inactive
CCC(=O)C(CCN(C)C)(c1ccccc1)c1ccccc1,Potency,[1],inactive
same,Potency,[2],inactive
same,Potency,[3],inactive
same,Potency,[4],inactive
CC(C(O)c1ccccc1)N(C)C/C=C/c1ccccc1 (stereo unspecified),Potency,[1],inactive
same,Potency,[2],inactive
same,Potency,[3],inactive
same,Potency,[4],inactive
CCN(CC)CCOC(=O)C(C)(c1ccccc1)c1ccccc1,Potency,[1],inactive
same,Potency,[2],inactive
same,Potency,[3],inactive
same,Potency,[4],inactive
same,"activity, negative = cell killing",[5]; [6],-27.8%
same,Potency,[5],10 µM (active)
